system: PXR homodimer (NR concentration 270 nM); assay: PBM binding z-score (relative to random genomic background probes); higher = stronger binding; sequences stand for … in GC…GCGATTGACAGCGTAGAATGAAGG
In short: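 The probes on custom Agilent 4×180K protein-binding microarrays were double-stranded, with 34-nt variable regions bearing direct-repeat seeds, single-nucleotide variants, half-site ablations and random human genomic background sequences. Incubation lasted 1 h with ligand-free nuclear receptor dimers in PBS pH 7.4, 2% milk, 0.02% Triton X-100, 1 mM DTT, 0.2 mg/mL BSA and 0.4 mg/ml salmon testes DNA. Antibodies against each partner (one per run) detected bound dimers, and fluorescence scans were regression-normalized. Binding z-scores take the random background probes as reference.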

Sequence	PBM binding z-score
TCTTGTACATCAACAGGAGGTTAAGAAAGATCGA	0.161
TCTTGTAGATCAACAGGAGGTTATGAAAGATCGA	-0.367
TCATATAGGTAATACAGGTGGAAGTCGGCATCTA	0.602
GCTATTAGTTGAAAGGGCCACCGAATGATTCTCG	-0.184
CCTATTAGTTGACTATAAGGGCAACCGAAGCTCG	0.676
TATACAGGGTCAAAGGACAGAGTACGAATGTCGA	1.01
CCTCGGAGGACAACAAGAGGTCAGAGCTGCCAGA	0.241
TCTATTAGTTGAAGCGCAACCGACGAGTCCGTTT	0.219
ACAATGAGGTTATACGTAGATCAGGGAAGAAAGT	0.655
ATCTCTAGGTAACCAAGTTAAGTGAATGCCGAAC	0.739
ATCTCCAGGTAACCAAGTTCAGTGAATGCCGAAC	2.55
TCTACTAGGTCAGTTGGTCAGCTAACGAGCTGCC	-0.418
GCATATAGGTAATACAAGTTGAAAGTCCGATTGT	0.733
TAGCCTAGGTCATGGGCCAATATACCACGCGAAC	-0.28
GCGACTGGGGCAAAGCAGGTTACCCTAAGGTTGG	-0.579
CAAACTAGGTCACCGGAACGTCAAAGTCCGCATG	0.254
ATCTCTAGTTAAAAGTTCAGTGAATCCCGAGGAT	2
ATACCAAGGAGATCGTGAGGTCGTTGATACTAAC	1.21
